Results taken from the supplement of paper PMC4466140.

Molecular target: AgAbp1
Experiment: SPOT peptide array binding signal intensity (averaged, normalized) (arbitrary units (background-subtracted, floor 0; scale differs between SH3 domains)); higher = stronger binding of the SH3 domain to the peptide
How it was run: (§1)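 E. coli BL21(DE3) was used to express GST-fused SH3 domains from four yeast species, which were then purified on glutathione Sepharose. These were incubated at 10 μg/ml in TBS-based blocking buffer overnight at 4°C on cellulose membranes carrying synthetic 15-mer peptides, in which cysteines were replaced by serines. Binding signal is the replicate average of normalized, background-subtracted spot intensity, in arbitrary units that differ between domains.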

Binder | SPOT peptide array binding signal intensity
VPPPMQPPPIESSNL | ≤ 0

Molecular target: AgBbc1
Experiment: as above
How it was run: as §1

Binder | SPOT peptide array binding signal intensity
VPPPMQPPPIESSNL | 2.5

Molecular target: AgBem1-D1
Experiment: as above
How it was run: as §1

Binder | SPOT peptide array binding signal intensity
VPPPMQPPPIESSNL | 238

Molecular target: AgBzz1-D1
Experiment: as above
How it was run: as §1

Binder | SPOT peptide array binding signal intensity
VPPPMQPPPIESSNL | ≤ 0

Molecular target: AgBzz1-D2
Experiment: as above
How it was run: as §1

Binder | SPOT peptide array binding signal intensity
VPPPMQPPPIESSNL | ≤ 0

Molecular target: AgCyk3
Experiment: as above
How it was run: as §1

Binder | SPOT peptide array binding signal intensity
VPPPMQPPPIESSNL | 0.5

Molecular target: AgFus1
Experiment: as above
How it was run: as §1

Binder | SPOT peptide array binding signal intensity
VPPPMQPPPIESSNL | 159

Molecular target: AgHof1
Experiment: as above
How it was run: as §1

Binder | SPOT peptide array binding signal intensity
VPPPMQPPPIESSNL | 0.25

Molecular target: AgHse1
Experiment: as above
How it was run: as §1

Binder | SPOT peptide array binding signal intensity
VPPPMQPPPIESSNL | 90

Molecular target: AgLsb1
Experiment: as above
How it was run: as §1

Binder | SPOT peptide array binding signal intensity
VPPPMQPPPIESSNL | ≤ 0

Molecular target: AgLsb4
Experiment: as above
How it was run: as §1

Binder | SPOT peptide array binding signal intensity
VPPPMQPPPIESSNL | ≤ 0

Molecular target: AgMyo5
Experiment: as above
How it was run: as §1

Binder | SPOT peptide array binding signal intensity
VPPPMQPPPIESSNL | 102

Molecular target: AgNbp2
Experiment: as above
How it was run: as §1

Binder | SPOT peptide array binding signal intensity
VPPPMQPPPIESSNL | 98

Molecular target: AgRvs167
Experiment: as above
How it was run: as §1

Binder | SPOT peptide array binding signal intensity
VPPPMQPPPIESSNL | ≤ 0

Molecular target: AgSho1
Experiment: as above
How it was run: as §1

Binder | SPOT peptide array binding signal intensity
VPPPMQPPPIESSNL | 67

Molecular target: AgSla1-D1-D2
Experiment: as above
How it was run: as §1

Binder | SPOT peptide array binding signal intensity
VPPPMQPPPIESSNL | ≤ 0

Molecular target: AgSla1-D3
Experiment: as above
How it was run: as §1

Binder | SPOT peptide array binding signal intensity
VPPPMQPPPIESSNL | 0.75

Molecular target: CaAbp1-D1
Experiment: as above
How it was run: as §1

Binder | SPOT peptide array binding signal intensity
VPPPMQPPPIESSNL | ≤ 0

Molecular target: CaAbp1-D2
Experiment: as above
How it was run: as §1

Binder | SPOT peptide array binding signal intensity
VPPPMQPPPIESSNL | 8

Molecular target: CaBbc1
Experiment: as above
How it was run: as §1

Binder | SPOT peptide array binding signal intensity
VPPPMQPPPIESSNL | 10.5

Molecular target: CaBem1-D1
Experiment: as above
How it was run: as §1

Binder | SPOT peptide array binding signal intensity
VPPPMQPPPIESSNL | 26

Molecular target: CaBzz1-D1
Experiment: as above
How it was run: as §1

Binder | SPOT peptide array binding signal intensity
VPPPMQPPPIESSNL | 35

Molecular target: CaBzz1-D2
Experiment: as above
How it was run: as §1

Binder | SPOT peptide array binding signal intensity
VPPPMQPPPIESSNL | 8.25

Molecular target: CaCyk3
Experiment: as above
How it was run: as §1

Binder | SPOT peptide array binding signal intensity
VPPPMQPPPIESSNL | 8

Molecular target: CaFus1
Experiment: as above
How it was run: as §1

Binder | SPOT peptide array binding signal intensity
VPPPMQPPPIESSNL | 740

Molecular target: CaHof1
Experiment: as above
How it was run: as §1

Binder | SPOT peptide array binding signal intensity
VPPPMQPPPIESSNL | ≤ 0

Molecular target: CaHse1
Experiment: as above
How it was run: as §1

Binder | SPOT peptide array binding signal intensity
VPPPMQPPPIESSNL | 68

Molecular target: CaLsb1
Experiment: as above
How it was run: as §1

Binder | SPOT peptide array binding signal intensity
VPPPMQPPPIESSNL | 0.5

Molecular target: CaLsb4
Experiment: as above
How it was run: as §1

Binder | SPOT peptide array binding signal intensity
VPPPMQPPPIESSNL | 388

Molecular target: CaMyo5
Experiment: as above
How it was run: as §1

Binder | SPOT peptide array binding signal intensity
VPPPMQPPPIESSNL | 142

Molecular target: CaNbp2
Experiment: as above
How it was run: as §1

Binder | SPOT peptide array binding signal intensity
VPPPMQPPPIESSNL | 172

Molecular target: CaRvs167
Experiment: as above
How it was run: as §1

Binder | SPOT peptide array binding signal intensity
VPPPMQPPPIESSNL | 12.5

Molecular target: CaRvs167-3
Experiment: as above
How it was run: as §1

Binder | SPOT peptide array binding signal intensity
VPPPMQPPPIESSNL | 1

Molecular target: CaSho1
Experiment: as above
How it was run: as §1

Binder | SPOT peptide array binding signal intensity
VPPPMQPPPIESSNL | 279

Molecular target: CaSla1-D1-D2
Experiment: as above
How it was run: as §1

Binder | SPOT peptide array binding signal intensity
VPPPMQPPPIESSNL | 168

Molecular target: CaSla1-D3
Experiment: as above
How it was run: as §1

Binder | SPOT peptide array binding signal intensity
VPPPMQPPPIESSNL | 249

Molecular target: ScAbp1
Experiment: as above
How it was run: as §1

Binder | SPOT peptide array binding signal intensity
VPPPMQPPPIESSNL | ≤ 0

Molecular target: ScBbc1
Experiment: as above
How it was run: as §1

Binder | SPOT peptide array binding signal intensity
VPPPMQPPPIESSNL | ≤ 0

Molecular target: ScBem1-D1
Experiment: as above
How it was run: as §1

Binder | SPOT peptide array binding signal intensity
VPPPMQPPPIESSNL | ≤ 0

Molecular target: ScBzz1-D1
Experiment: as above
How it was run: as §1

Binder | SPOT peptide array binding signal intensity
VPPPMQPPPIESSNL | ≤ 0

Molecular target: ScBzz1-D2
Experiment: as above
How it was run: as §1

Binder | SPOT peptide array binding signal intensity
VPPPMQPPPIESSNL | 2

Molecular target: ScCyk3
Experiment: as above
How it was run: as §1

Binder | SPOT peptide array binding signal intensity
VPPPMQPPPIESSNL | 5

Molecular target: ScFus1
Experiment: as above
How it was run: as §1

Binder | SPOT peptide array binding signal intensity
VPPPMQPPPIESSNL | 328

Molecular target: ScHof1
Experiment: as above
How it was run: as §1

Binder | SPOT peptide array binding signal intensity
VPPPMQPPPIESSNL | ≤ 0

Molecular target: ScHse1
Experiment: as above
How it was run: as §1

Binder | SPOT peptide array binding signal intensity
VPPPMQPPPIESSNL | 65

Molecular target: ScLsb1
Experiment: as above
How it was run: as §1

Binder | SPOT peptide array binding signal intensity
VPPPMQPPPIESSNL | 0.25

Molecular target: ScLsb2
Experiment: as above
How it was run: as §1

Binder | SPOT peptide array binding signal intensity
VPPPMQPPPIESSNL | ≤ 0

Molecular target: ScLsb3
Experiment: as above
How it was run: as §1

Binder | SPOT peptide array binding signal intensity
VPPPMQPPPIESSNL | ≤ 0

Molecular target: ScLsb4
Experiment: as above
How it was run: as §1

Binder | SPOT peptide array binding signal intensity
VPPPMQPPPIESSNL | 9

Molecular target: ScMyo3
Experiment: as above
How it was run: as §1

Binder | SPOT peptide array binding signal intensity
VPPPMQPPPIESSNL | 854

Molecular target: ScMyo5
Experiment: as above
How it was run: as §1

Binder | SPOT peptide array binding signal intensity
VPPPMQPPPIESSNL | 502

Molecular target: ScNbp2
Experiment: as above
How it was run: as §1

Binder | SPOT peptide array binding signal intensity
VPPPMQPPPIESSNL | 206

Molecular target: ScPex13
Experiment: as above
How it was run: as §1

Binder | SPOT peptide array binding signal intensity
VPPPMQPPPIESSNL | 12.2

Molecular target: ScRvs167
Experiment: as above
How it was run: as §1

Binder | SPOT peptide array binding signal intensity
VPPPMQPPPIESSNL | ≤ 0

Molecular target: ScSho1
Experiment: as above
How it was run: as §1

Binder | SPOT peptide array binding signal intensity
VPPPMQPPPIESSNL | 324

Molecular target: ScSla1-D1-D2
Experiment: as above
How it was run: as §1

Binder | SPOT peptide array binding signal intensity
VPPPMQPPPIESSNL | 75.5

Molecular target: ScSla1-D3
Experiment: as above
How it was run: as §1

Binder | SPOT peptide array binding signal intensity
VPPPMQPPPIESSNL | 122

Molecular target: SpAbp1-D1
Experiment: as above
How it was run: as §1

Binder | SPOT peptide array binding signal intensity
VPPPMQPPPIESSNL | ≤ 0

Molecular target: SpBbc1
Experiment: as above
How it was run: as §1

Binder | SPOT peptide array binding signal intensity
VPPPMQPPPIESSNL | ≤ 0

Molecular target: SpBzz1-D1
Experiment: as above
How it was run: as §1

Binder | SPOT peptide array binding signal intensity
VPPPMQPPPIESSNL | 28.5

Molecular target: SpBzz1-D2
Experiment: as above
How it was run: as §1

Binder | SPOT peptide array binding signal intensity
VPPPMQPPPIESSNL | ≤ 0

Molecular target: SpCyk3
Experiment: as above
How it was run: as §1

Binder | SPOT peptide array binding signal intensity
VPPPMQPPPIESSNL | 6

Molecular target: SpHof1
Experiment: as above
How it was run: as §1

Binder | SPOT peptide array binding signal intensity
VPPPMQPPPIESSNL | 4.5

Molecular target: SpHof1-2
Experiment: as above
How it was run: as §1

Binder | SPOT peptide array binding signal intensity
VPPPMQPPPIESSNL | 1.5

Molecular target: SpHof1-3
Experiment: as above
How it was run: as §1

Binder | SPOT peptide array binding signal intensity
VPPPMQPPPIESSNL | ≤ 0

Molecular target: SpHse1
Experiment: as above
How it was run: as §1

Binder | SPOT peptide array binding signal intensity
VPPPMQPPPIESSNL | 163

Molecular target: SpLsb1
Experiment: as above
How it was run: as §1

Binder | SPOT peptide array binding signal intensity
VPPPMQPPPIESSNL | ≤ 0

Molecular target: SpLsb4
Experiment: as above
How it was run: as §1

Binder | SPOT peptide array binding signal intensity
VPPPMQPPPIESSNL | 61.5

Molecular target: SpMyo1
Experiment: as above
How it was run: as §1

Binder | SPOT peptide array binding signal intensity
VPPPMQPPPIESSNL | 957

Molecular target: SpNbp2
Experiment: as above
How it was run: as §1

Binder | SPOT peptide array binding signal intensity
VPPPMQPPPIESSNL | 46

Molecular target: SpPex13
Experiment: as above
How it was run: as §1

Binder | SPOT peptide array binding signal intensity
VPPPMQPPPIESSNL | 5

Molecular target: SpRvs167
Experiment: as above
How it was run: as §1

Binder | SPOT peptide array binding signal intensity
VPPPMQPPPIESSNL | ≤ 0

Molecular target: SpSla1-D1-D2
Experiment: as above
How it was run: as §1

Binder | SPOT peptide array binding signal intensity
VPPPMQPPPIESSNL | ≤ 0

Molecular target: SpSla1-D3
Experiment: as above
How it was run: as §1

Binder | SPOT peptide array binding signal intensity
VPPPMQPPPIESSNL | 138
